# Compounds with a hit are over-represented: about 12% of the library has one in this group of screens.
# Lmaj promast = inhibitors of Leishmania major promastigote growth | Leishmania major promastigotes, resazurin fluorescence viability | inhibition, % at 10 µM | hit rate 9% among 200,000 | AID 1063; in the data active means inhibition above about 50%;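 further: promastigotes grown with compound for 44 hours at 28 °C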
# WT yeast gro inh = growth inhibition of WT yeast, mitochondrial fusion screen. mitochondrial fusion phenotypic screen, WT strain. inhibition, % at 10 µM. hit rate 2.1% among 190,000. AID 1362; in the data active means inhibition above about 58%; tested in S. cerevisiae
# Calpain2 inh = inhibitors of pig calpain II; purified calpain II, fluorogenic peptide substrate, 30 min; inhibition, % at 16 µM; hit rate 0.37% among 220,000; AID 1236;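 active means inhibition above about 50%, limit read from the data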
# ROMK primary = modulates human ROMK potassium channel activity; Tet-inducible ROMK, thallium flux fluorescence; actives lie on both sides; hit rate 2% among 130,000; B-score at 10 µM; P48048;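 active means signal ratio slope over the read window, or its plate-corrected B-score, at least 3 SD from the plate mean, either direction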;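 further: B-score of the F/F0 ratio slope over 7 to 12 s after thallium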
# KCC2 mod = modulators of human KCC2 chloride dependent transport; Q9H2X9; KCC2 cells, thallium flux FluoZin-2 fluorescence; B-score of Tl+ flux slope (higher = more flux/activation; lower = inhibition) at 10 µM; hit rate 2.2% among 190,000; AID 1456;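 active means thallium flux slope and its plate-corrected score both differing from the plate sample mean at a set confidence after two filtering rounds, in either direction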;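 further: slope of fluorescence scaled to starting intensity during 10 to 20 s after thallium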
# Target sequence (Q9H2X9 whole entry, looked up): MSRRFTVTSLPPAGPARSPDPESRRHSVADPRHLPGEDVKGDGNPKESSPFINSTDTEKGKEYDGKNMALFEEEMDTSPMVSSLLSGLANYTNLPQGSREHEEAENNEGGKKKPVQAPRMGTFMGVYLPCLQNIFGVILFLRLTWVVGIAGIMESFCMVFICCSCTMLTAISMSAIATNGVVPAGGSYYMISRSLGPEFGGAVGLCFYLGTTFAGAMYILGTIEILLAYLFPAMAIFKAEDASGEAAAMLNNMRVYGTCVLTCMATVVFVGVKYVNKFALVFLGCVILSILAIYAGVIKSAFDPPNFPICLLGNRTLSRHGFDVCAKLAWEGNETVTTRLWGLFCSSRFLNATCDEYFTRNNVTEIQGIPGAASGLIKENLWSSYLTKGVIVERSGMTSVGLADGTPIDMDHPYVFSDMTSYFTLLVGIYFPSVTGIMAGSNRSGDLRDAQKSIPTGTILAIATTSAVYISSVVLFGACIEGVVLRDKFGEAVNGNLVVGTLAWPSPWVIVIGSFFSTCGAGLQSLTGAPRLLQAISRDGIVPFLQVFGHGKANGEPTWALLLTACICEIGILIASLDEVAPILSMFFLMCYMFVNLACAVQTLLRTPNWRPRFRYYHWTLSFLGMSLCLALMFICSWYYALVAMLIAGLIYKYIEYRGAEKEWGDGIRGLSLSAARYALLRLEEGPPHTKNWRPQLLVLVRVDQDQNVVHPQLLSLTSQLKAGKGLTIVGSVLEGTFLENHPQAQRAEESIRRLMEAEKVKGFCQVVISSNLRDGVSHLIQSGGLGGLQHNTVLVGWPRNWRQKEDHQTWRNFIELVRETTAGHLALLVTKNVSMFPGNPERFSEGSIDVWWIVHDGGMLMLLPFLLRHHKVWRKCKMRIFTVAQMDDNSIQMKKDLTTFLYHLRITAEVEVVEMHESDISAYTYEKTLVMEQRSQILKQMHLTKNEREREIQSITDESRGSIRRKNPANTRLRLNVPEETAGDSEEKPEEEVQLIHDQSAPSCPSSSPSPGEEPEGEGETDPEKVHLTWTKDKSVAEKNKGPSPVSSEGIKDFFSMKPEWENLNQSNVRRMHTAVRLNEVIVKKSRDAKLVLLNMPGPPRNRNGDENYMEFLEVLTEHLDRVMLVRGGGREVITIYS
# KCC2 secondary = confirmation of human KCC2 transport modulators; shares compounds with KCC2 mod; HEK293-KCC2, thallium flux, FluoZin2 fluorescence; active compounds read high; normalised thallium flux (F/F0 slope) at 10 µM; hit rate 15% among 3,700;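 active means thallium flux slope above the same plate's solvent-only control mean plus 3 SD; inconclusive means the two replicate wells disagree; inactive means no significant difference from solvent-only control wells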
# KCC2 bumet counter = bumetanide-insensitive thallium flux in KCC2 cells with ouabain, counter-screen | AID 1714 | HEK293-KCC2 + bumetanide/ouabain, thallium flux FluoZin2; active compounds read high | hit rate 49% among 3,700 | shares compounds with KCC2 mod | normalized thallium flux at 10 µM;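 active means thallium entry rate above the same plate's blocked-transporter control wells by more than 3 SD; inconclusive means the two repeat wells disagree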;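 further: raw slope of fluorescence over initial fluorescence between 10 and 20 s after thallium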
# KCC2 sec2 = confirmation of human KCC2 transport modulators; shares compounds with KCC2 mod; HEK293-KCC2, thallium flux FluoZin2 fluorescence; actives lie on both sides; F/F0 rise rate, 10–20 s post-thallium; normalized thallium flux at 10 µM; hit rate 23% among 3,700; AID 1715;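 active means thallium flux slope more than 3 SD above or below the plate's solvent-only control mean, mostly below; inconclusive means the two repeat wells disagreed; inactive means no significant shift from solvent-only controls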;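 further: raw slope with 0.1% DMSO as baseline and bumetanide as block control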
# HEK counter1 = counter-screen for KCC2 modulators: effect in parental HEK293 cells. shares compounds with KCC2 mod. thallium flux FluoZin2, ouabain; baseline-ratio fluorescence slope, 10–20 s after thallium. thallium flux rate (normalised fluorescence) at 10 µM. hit rate 46% among 3,700. AID 1716;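 active means thallium flux rate significantly above the same plate's solvent-only control wells, beyond their mean plus 3 SD; inconclusive means the two replicate wells gave conflicting results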
# KCC2 retest ouab = confirmation of human KCC2 modulators with ouabain; raw Tl+ flux slope (below DMSO = inhibition, above = activation) at 10 µM; shares compounds with KCC2 mod; HEK293-KCC2, thallium flux FluoZin2 fluorescence; bidirectional: low = inhibitor, high = activator; AID 1717; hit rate 48% among 3,700;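 active means thallium flux slope beyond 3 SD from same-plate DMSO control mean in most replicates, usually higher, sometimes lower; inconclusive means repeat tests gave conflicting results; inactive means no significant difference from controls in most replicates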;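 further: slope of initial-normalized fluorescence between seconds 10 and 20 after thallium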
# HEK293 Tl flux2 = counter-screen for KCC2 modulators: effect in parental HEK293 cells. shares compounds with KCC2 mod. hit rate 33% among 3,700. thallium flux slope at 10 µM. thallium flux FluoZin-2 fluorescence slope;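 active means thallium flux slope above the same plate's solvent-control mean plus 3 SD in both duplicate wells; inconclusive means duplicate wells that disagreed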;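 further: run without ouabain in cells lacking the KCC2 cotransporter; slope of fluorescence scaled to its starting value between 10 and 20 s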
# An asterisk follows results filed as active; i = inactive; u = inconclusive; x = no result shown.
SMILES,Lmaj promast,WT yeast gro inh,Calpain2 inh,ROMK primary,KCC2 mod,KCC2 secondary,KCC2 bumet counter,KCC2 sec2,HEK counter1,KCC2 retest ouab,HEK293 Tl flux2
O=C1OCC/C1=C\c1ccc(O)cc1,x,x,15.5,x,-0.115,x,x,x,x,x,x
O=C(NCc1cccs1)c1ccc(CS(=O)(=O)c2ccc(Cl)cc2)o1,-1.3,-12.1,7.5,0.0144,x,x,x,x,x,x,x
CC(=O)Nc1ccc2nc(NC(=O)c3cccs3)sc2c1,x,x,-10.8,x,4.13*,0.00518,u,0.0302,0.00754,0.0191,0.0105
COc1ccc(C(=O)C(C)OC(=O)c2cccc(S(=O)(=O)Nc3cc(Cl)c(OC)cc3OC)c2)cc1 (configuration not stated),26.3,-0.4,0.2,-0.484,0.0721,x,x,x,x,x,x
Nn1c(Cc2cccc3ccccc23)nnc1SCC(=O)NC1CCS(=O)(=O)C1 (configuration not stated),10.8,10.1,-11.7,x,5.75*,0.00924,0.00556,0.0355,0.00835,0.0191,0.0119
O=C(NCc1ccccn1)C(=O)NCC(c1ccco1)N1CCN(c2ccc(F)cc2)CC1 (configuration not stated),-6.5,-7.9,0.7,-0.0881,0.341,x,x,x,x,x,x
O=C(c1ccccc1)c1ccccc1C(=O)N1CCN(C(=O)c2ccccc2)CC1,-0.4,-3.4,-16.0,0.472,0.229,x,x,x,x,x,x
CCc1nc2ccccc2c(=O)n1NC(=O)c1c(O)c2ccccc2n(CC)c1=O,0.4,22.8,-132.5,-0.255,x,x,x,x,x,x,x
CCOC(=O)C1C(C(=O)NN)C1C(=O)Nc1ccccc1 (configuration not stated),2.2,-12.2,-12.8,-0.018,-0.46,x,x,x,x,x,x
NC(=O)c1ccc(NC(=O)CCC(=O)N2CCN(S(=O)(=O)c3ccc(Cl)cc3)CC2)cc1,x,x,21.6,x,-0.565,x,x,x,x,x,x
C=C(C)C(=O)Nc1cccc(C2=NOC3(C2)C[C@@H](C(N)=O)N(C(=O)CCCCC)C3)c1 (some centres not stated),x,x,0.8,x,-0.284,x,x,x,x,x,x
Cc1cc([N+](=O)[O-])nn1CC(=O)Nc1cccc2nonc12,-8.5,-0.8,-74.3,0.187,-0.734,x,x,x,x,x,x
c1ccc(-c2ccc(OCCOCCn3cncn3)cc2)cc1,-3.5,11.8,-20.9,x,-0.184,x,x,x,x,x,x
Cn1cc(C(=O)C(=O)N2CCCc3ccccc32)c2ccccc21,19.6,1.2,29.8,1.47,-4.35*,0.0165,0.00506,0.0243*,0.00665,0.0125,0.0094
C=CCOc1ccccc1CNCCCN1CCOCC1,0.4,10.2,27.7,x,0.181,x,x,x,x,x,x
S=c1[nH]nc(-c2ccccn2)n1/N=C/c1ccc(-c2ccccc2Cl)o1,-4.6,42.7,12.4,0.327,132*,0.122*,0.138*,0.0307,0.131*,0.148*,0.0132*
COc1ccc(N2C(S)=C(C#N)C(=O)NC23CCCCC3)cc1,10.9,-4.2,-15.8,1.83,-1.62,x,x,x,x,x,x
CC/C(Cc1ccccc1)=N\NC(=O)c1cc([N+](=O)[O-])cc([N+](=O)[O-])c1,58.9*,1.8,13.3,-0.0163,33.3*,0.0183*,0.0672*,u,0.033*,0.0454*,0.0176*
Cc1ccc(/C=C2\SC(=S)N(/N=C/c3cc([N+](=O)[O-])ccc3O)C2=O)o1,-0.7,4.7,-7.7,1.54,3.78*,0.0101,0.0128*,0.0309,0.00958*,0.028*,0.0103
O=c1cc(-c2ccccc2)nc2c(-c3ccccc3)c(C(F)(F)F)[nH]n12,x,x,-6.7,x,3.8*,0.0099,0.0138*,0.033,0.011*,0.0221,0.00911
O=C(Nc1ccc2oc(-c3ccc(Cl)c(Cl)c3)nc2c1)c1ncn[nH]1,-0.8,-11.2,-53.5,0.471,-0.826,x,x,x,x,x,x
COc1ccc(OC)c(C2C(C(=O)c3ccco3)=C(O)C(=O)N2CCCN2CCOCC2)c1 (configuration not stated),x,x,x,-0.263,x,x,x,x,x,x,x
COC(=O)[C@H](Cc1ccccc1)NC(=O)NCCC1=CCCCC1,9.0,-2.6,16.1,0.163,x,x,x,x,x,x,x
O=C(NC1CCCCC1)N1CCCc2ccccc21,24.4,-1.2,19.2,x,-0.0707,x,x,x,x,x,x
O=C(CCc1ccc(S(=O)(=O)NCCc2ccccc2)cc1)Nc1ccc2c(c1)OCO2,0.0,-28.3,-1.3,-0.255,x,x,x,x,x,x,x
SMILES,Lmaj promast,WT yeast gro inh,Calpain2 inh,ROMK primary,KCC2 mod,KCC2 secondary,KCC2 bumet counter,KCC2 sec2,HEK counter1,KCC2 retest ouab,HEK293 Tl flux2
O=[N+]([O-])c1cccc(C2=NCCC(c3ccccc3)O2)c1 (configuration not stated),-2.3,20.2,24.1,-1.11,-0.221,x,x,x,x,x,x
COc1cccc(NC(=O)COC(=O)c2nc3nccc(C)n3n2)c1,-2.1,-18.6,-22.6,x,-5.45*,0.0077,0.0042,0.0296,u,0.0182,0.0106
CC1CCCN(C(=O)c2ccc3c(=O)n(C4CCCC4)c(=S)[nH]c3c2)C1 (configuration not stated),-0.4,97.7,4.6,-0.655,15.5*,0.0107,0.0248*,u,0.0224*,u,0.011
CCC(=O)N(Cc1cc2cc(C)c(C)cc2[nH]c1=O)C1CCCCC1,17.4,-3.4,-5.1,x,x,x,x,x,x,x,x
CCN(Cc1ccccc1)C(c1cccc(C#N)c1)c1nnnn1C(C)(C)C (configuration not stated),25.4,27.4,31.0,x,-0.0677,x,x,x,x,x,x
C/C=C/Cn1c(SCCCc2ccccc2)nc2c1c(=O)[nH]c(=O)n2C,9.0,17.6,10.7,x,-5.09*,0.00668,0.00394,u,0.00543*,u,0.0086*
Nc1nnc(CCS(=O)(=O)c2ccc(Br)cc2)s1,0.0,-13.5,-8.7,0.443,1.24,x,x,x,x,x,x
COC(=O)[C@@H](NC(=O)O[C@@H]1C(=O)c2ccc(OC)cc2O[C@H]1c1cccc(C(F)(F)F)c1)C(C)C,5.5,33.9,6.1,-0.608,5.57*,0.00644,0.0107*,0.0311,0.0146*,u,0.013*
O=C(NC(=S)Nc1ccccc1C(F)(F)F)c1ccccc1F,-0.9,20.7,-16.1,x,99.3*,0.00737,0.087*,0.0518*,0.0547*,0.0675*,0.0517*
C/C(=N/Nc1ccc(F)cc1)c1ccc(Cl)s1,-6.6,-4.6,-19.2,0.0367,-0.798,x,x,x,x,x,x
O=C(O)CCC(=O)N(Cc1ccco1)C1CC(=O)N(c2ccccc2)C1=O (configuration not stated),x,x,-21.3,-0.444,-0.0596,x,x,x,x,x,x
CCOC(=O)N1c2ccccc2Sc2ccccc21,15.2,3.2,5.1,0.263,0.485,x,x,x,x,x,x
C=C(C)[C@@H]1CC=C(C(=O)O)CC1,x,x,-6.6,x,-1.14,x,x,x,x,x,x
COc1ccc(N2C(=O)/C(=C/c3cccs3)NC2=S)cc1,-5.8,10.0,12.2,x,8.75*,0.0132*,0.0215*,0.0347,0.0236*,0.0317*,0.0112*
O=C(c1ccc(F)cc1)N1CCN(c2ccc([N+](=O)[O-])c(N3CCCCC3)c2)CC1,1.3,26.1,0.5,x,x,x,x,x,x,x,x
CCOc1ccc(/C=N/n2cc(-c3ccccc3)[nH]c2=S)cc1,-2.6,38.5,-15.2,-0.0819,27.7*,u,0.0569*,0.0326,0.0265*,0.0533*,0.0123*

# Screens deposited in PubChem BioAssay by several laboratories.
